In paper PMC7862700, “An all-to-all approach to the identification of sequence-specific readers for epigenetic DNA modifications on cytosine”:

What was measured:
Assay in all cases: DAPPL (digital affinity profiling via proximity ligation, sequencing); 10 mM Tris-HCl pH 7.5, 50 mM NaCl, 1 mM DTT, 4% glycerol, room temperature, 30 min; GST-TFs on glutathione beads, 16-mer random dsDNA library, 0.1% formaldehyde crosslink after washing; high values mean tight binding
FEV = biological target: T1, FEV (Homo sapiens, UniProt Q99581 1-238); conditions: protein: recombinant; tags: N-terminal GST; dsDNA, one strand shown
T1 sequence: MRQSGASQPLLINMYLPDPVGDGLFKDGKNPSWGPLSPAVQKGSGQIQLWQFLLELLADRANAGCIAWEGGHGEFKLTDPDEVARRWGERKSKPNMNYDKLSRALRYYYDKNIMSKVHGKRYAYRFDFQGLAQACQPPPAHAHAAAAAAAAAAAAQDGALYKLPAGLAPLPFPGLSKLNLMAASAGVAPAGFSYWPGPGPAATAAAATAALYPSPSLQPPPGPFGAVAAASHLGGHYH
How it was run: (§1)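 Binding signal is given per hexamer as its read frequency for a factor divided by its frequency in the tag-only sample. GST-fused human transcription factors were expressed in yeast, captured on glutathione beads, barcoded with DNA and pooled with that sample, then incubated with 200 nmole of a 16-mer random double-stranded DNA library in Tris/NaCl/DTT/glycerol buffer for 30 min at room temperature. The pools were then washed, crosslinked, proximity-ligated, amplified by PCR and sequenced on an Illumina NextSeq500.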

ETV5 = ETV5 (Homo sapiens, UniProt P41161 1-510); conditions: protein: recombinant; tags: N-terminal GST; dsDNA, one strand shown
How it was run: as §1

HSF1 = HSF1 (Homo sapiens, UniProt Q00613 1-529); conditions: protein: recombinant; tags: N-terminal GST; chain copies: 3; dsDNA, one strand shown
How it was run: as §1

SPIC = biological target: T2, SPIC (Homo sapiens, UniProt Q8N5J4 1-248); conditions: protein: recombinant; tags: N-terminal GST; dsDNA, one strand shown
T2 sequence: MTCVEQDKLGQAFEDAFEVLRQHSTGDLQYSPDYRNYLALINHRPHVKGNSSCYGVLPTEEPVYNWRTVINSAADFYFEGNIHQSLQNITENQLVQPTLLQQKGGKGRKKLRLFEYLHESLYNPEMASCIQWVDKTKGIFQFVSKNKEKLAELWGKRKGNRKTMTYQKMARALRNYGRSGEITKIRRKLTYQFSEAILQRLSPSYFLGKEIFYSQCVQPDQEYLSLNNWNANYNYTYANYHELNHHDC
How it was run: as §1

ELF4 = ELF4 (Homo sapiens, UniProt Q99607 1-663); conditions: protein: recombinant; tags: N-terminal GST; dsDNA, one strand shown
How it was run: as §1

ELK4 = biological target: T3, ELK4 (Homo sapiens, UniProt P28324-2 1-405); conditions: protein: recombinant; tags: N-terminal GST; dsDNA, one strand shown
T3 sequence: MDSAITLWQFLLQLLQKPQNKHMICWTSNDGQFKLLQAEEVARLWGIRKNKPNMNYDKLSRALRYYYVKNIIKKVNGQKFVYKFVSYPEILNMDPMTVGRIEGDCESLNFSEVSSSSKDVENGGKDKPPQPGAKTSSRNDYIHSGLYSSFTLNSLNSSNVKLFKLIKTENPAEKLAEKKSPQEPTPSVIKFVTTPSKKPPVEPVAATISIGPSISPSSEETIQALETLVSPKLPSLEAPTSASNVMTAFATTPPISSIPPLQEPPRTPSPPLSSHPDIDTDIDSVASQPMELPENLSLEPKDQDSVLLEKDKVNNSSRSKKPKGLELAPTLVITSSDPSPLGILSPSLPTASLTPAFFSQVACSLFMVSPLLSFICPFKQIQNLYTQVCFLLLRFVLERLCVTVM
How it was run: as §1

ETV2 = biological target: T4, ETV2 (Homo sapiens, UniProt O00321 1-342); conditions: protein: recombinant; tags: N-terminal GST; dsDNA, one strand shown
T4 sequence: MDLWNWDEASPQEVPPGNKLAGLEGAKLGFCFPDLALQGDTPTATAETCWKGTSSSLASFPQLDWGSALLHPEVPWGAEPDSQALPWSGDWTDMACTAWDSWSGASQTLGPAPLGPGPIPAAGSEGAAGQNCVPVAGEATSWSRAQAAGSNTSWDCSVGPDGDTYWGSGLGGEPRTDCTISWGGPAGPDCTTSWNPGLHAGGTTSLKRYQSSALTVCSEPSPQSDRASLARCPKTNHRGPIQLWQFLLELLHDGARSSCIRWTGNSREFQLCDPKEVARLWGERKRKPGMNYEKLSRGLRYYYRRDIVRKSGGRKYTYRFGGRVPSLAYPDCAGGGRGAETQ
How it was run: as §1

ELF3 = biological target: T5, ELF3 (Homo sapiens, UniProt P78545 1-371); conditions: protein: recombinant; tags: N-terminal GST; dsDNA, one strand shown
T5 sequence: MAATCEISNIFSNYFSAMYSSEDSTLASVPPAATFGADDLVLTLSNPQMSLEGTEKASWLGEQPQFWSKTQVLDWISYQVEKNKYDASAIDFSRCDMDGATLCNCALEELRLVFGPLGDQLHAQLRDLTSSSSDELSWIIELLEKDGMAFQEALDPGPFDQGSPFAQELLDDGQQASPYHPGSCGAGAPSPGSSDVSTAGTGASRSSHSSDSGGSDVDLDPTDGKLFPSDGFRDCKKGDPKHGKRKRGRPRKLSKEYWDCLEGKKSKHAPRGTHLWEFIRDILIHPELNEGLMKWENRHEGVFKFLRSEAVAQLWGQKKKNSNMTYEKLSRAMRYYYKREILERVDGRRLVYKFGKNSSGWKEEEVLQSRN
How it was run: as §1

CRX = CRX (Homo sapiens, UniProt O43186 1-299); conditions: protein: recombinant; tags: N-terminal GST; dsDNA, one strand shown
How it was run: as §1

ETV1 = ETV1 (Homo sapiens, UniProt P50549 1-477); conditions: protein: recombinant; tags: N-terminal GST; dsDNA, one strand shown
How it was run: as §1

ERF = biological target: T6, ERF (Homo sapiens, UniProt P50548 1-548); conditions: protein: recombinant; tags: N-terminal GST; dsDNA, one strand shown
T6 sequence: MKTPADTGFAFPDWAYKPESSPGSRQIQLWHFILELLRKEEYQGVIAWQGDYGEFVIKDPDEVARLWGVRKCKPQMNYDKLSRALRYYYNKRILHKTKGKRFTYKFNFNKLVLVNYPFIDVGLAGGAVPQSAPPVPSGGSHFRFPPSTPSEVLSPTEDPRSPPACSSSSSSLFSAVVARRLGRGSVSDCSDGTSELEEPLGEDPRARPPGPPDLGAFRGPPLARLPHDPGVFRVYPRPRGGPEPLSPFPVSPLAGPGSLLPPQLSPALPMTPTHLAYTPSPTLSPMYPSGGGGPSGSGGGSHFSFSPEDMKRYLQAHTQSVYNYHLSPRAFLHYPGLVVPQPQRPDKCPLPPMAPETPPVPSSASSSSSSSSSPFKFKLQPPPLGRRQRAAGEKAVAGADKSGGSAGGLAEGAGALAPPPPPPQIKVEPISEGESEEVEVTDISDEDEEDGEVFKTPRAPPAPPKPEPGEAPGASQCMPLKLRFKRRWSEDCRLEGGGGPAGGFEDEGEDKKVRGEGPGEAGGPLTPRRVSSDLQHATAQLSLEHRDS
How it was run: as §1

ETV3L = biological target: T7, ETV3L (Homo sapiens, UniProt Q6ZN32 1-361); conditions: protein: recombinant; tags: N-terminal GST; dsDNA, one strand shown
T7 sequence: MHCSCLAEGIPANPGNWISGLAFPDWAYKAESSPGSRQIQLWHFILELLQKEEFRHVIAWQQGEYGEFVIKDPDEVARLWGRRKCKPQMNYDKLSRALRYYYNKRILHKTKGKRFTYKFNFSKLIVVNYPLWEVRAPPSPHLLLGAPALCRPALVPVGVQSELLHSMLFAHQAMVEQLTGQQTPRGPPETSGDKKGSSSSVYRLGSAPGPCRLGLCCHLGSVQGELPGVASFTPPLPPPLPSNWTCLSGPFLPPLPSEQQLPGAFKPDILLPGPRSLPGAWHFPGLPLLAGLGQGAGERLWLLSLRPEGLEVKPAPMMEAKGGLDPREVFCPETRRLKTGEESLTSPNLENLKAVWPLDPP
How it was run: as §1

ETS2 = biological target: T8, ETS2 (Homo sapiens, UniProt P15036 1-469); conditions: protein: recombinant; tags: N-terminal GST; dsDNA, one strand shown
T8 sequence: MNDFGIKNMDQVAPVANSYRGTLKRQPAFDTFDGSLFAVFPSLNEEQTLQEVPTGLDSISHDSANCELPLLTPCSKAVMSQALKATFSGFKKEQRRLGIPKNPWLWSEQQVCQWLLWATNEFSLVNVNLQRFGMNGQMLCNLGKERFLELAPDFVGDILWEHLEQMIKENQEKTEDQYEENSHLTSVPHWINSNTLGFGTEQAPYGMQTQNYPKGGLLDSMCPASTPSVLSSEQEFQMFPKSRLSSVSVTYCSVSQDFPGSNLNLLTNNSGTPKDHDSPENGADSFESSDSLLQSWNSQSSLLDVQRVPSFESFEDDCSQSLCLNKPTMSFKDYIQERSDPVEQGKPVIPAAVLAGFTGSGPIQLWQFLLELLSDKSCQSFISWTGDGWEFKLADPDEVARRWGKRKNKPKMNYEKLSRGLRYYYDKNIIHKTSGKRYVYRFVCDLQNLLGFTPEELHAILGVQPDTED
How it was run: as §1

SPDEF = biological target: T9, SPDEF (Homo sapiens, UniProt O95238 1-335); conditions: protein: recombinant; tags: N-terminal GST; dsDNA, one strand shown
T9 sequence: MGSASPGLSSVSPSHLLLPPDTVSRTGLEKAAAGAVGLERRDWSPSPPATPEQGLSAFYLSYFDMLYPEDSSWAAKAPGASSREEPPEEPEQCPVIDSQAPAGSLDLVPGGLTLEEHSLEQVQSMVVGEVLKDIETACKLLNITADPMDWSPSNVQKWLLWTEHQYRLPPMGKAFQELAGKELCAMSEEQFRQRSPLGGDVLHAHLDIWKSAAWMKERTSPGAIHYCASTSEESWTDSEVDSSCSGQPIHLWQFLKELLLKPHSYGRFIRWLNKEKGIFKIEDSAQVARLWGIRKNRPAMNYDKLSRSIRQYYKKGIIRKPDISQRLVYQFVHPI
How it was run: as §1

ETV7 = biological target: T10, ETV7 (Homo sapiens, UniProt Q9Y603 1-341); conditions: protein: recombinant; tags: N-terminal GST; dsDNA, one strand shown
T10 sequence: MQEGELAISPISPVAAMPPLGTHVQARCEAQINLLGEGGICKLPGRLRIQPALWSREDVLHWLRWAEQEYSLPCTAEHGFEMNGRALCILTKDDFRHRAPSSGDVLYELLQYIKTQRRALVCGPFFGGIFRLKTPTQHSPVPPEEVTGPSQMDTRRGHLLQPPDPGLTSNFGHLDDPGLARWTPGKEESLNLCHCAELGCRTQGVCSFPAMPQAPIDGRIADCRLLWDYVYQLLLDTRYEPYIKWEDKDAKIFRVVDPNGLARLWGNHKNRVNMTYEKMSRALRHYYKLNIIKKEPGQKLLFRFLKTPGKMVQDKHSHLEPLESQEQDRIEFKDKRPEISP
How it was run: as §1

ELF5 = biological target: T11, ELF5 (Homo sapiens, UniProt Q9UKW6-2 1-255); conditions: protein: recombinant; tags: N-terminal GST; dsDNA, one strand shown
T11 sequence: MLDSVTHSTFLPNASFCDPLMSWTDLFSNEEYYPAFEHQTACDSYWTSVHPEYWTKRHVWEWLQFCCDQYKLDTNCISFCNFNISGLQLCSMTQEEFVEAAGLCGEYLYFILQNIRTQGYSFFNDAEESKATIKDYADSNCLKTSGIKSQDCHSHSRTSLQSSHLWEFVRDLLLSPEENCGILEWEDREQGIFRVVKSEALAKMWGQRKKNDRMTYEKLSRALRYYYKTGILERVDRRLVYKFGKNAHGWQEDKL
How it was run: as §1

ETV3 = biological target: T12, ETV3 (Homo sapiens, UniProt P41162-2 1-143); conditions: protein: recombinant; tags: N-terminal GST; dsDNA, one strand shown
T12 sequence: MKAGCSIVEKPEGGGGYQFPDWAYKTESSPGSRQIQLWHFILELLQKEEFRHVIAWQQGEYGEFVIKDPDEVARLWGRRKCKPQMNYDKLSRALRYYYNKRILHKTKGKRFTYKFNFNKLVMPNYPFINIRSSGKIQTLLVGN
How it was run: as §1

ETV6 = ETV6 (Homo sapiens, UniProt P41212 1-452); conditions: protein: recombinant; tags: N-terminal GST; dsDNA, one strand shown
How it was run: as §1

Sequence of ELF4 (Q99607 whole entry): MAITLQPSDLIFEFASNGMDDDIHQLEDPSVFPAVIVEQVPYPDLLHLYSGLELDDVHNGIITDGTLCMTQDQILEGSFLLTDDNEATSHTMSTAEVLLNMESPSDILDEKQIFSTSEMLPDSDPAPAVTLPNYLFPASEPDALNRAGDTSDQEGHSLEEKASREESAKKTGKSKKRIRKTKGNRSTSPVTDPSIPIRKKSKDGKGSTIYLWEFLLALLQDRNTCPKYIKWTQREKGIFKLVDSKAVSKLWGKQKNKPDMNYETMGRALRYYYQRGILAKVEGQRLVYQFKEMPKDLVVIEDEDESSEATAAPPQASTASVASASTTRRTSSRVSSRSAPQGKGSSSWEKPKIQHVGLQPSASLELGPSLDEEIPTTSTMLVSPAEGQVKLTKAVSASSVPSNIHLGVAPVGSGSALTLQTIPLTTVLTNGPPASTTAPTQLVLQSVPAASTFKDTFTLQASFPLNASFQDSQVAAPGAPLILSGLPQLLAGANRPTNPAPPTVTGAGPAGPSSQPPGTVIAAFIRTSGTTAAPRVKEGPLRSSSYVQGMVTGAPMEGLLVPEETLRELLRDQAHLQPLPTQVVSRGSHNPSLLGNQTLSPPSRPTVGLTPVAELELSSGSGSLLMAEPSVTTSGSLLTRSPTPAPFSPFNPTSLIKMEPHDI
Sequence of CRX (O43186 whole entry): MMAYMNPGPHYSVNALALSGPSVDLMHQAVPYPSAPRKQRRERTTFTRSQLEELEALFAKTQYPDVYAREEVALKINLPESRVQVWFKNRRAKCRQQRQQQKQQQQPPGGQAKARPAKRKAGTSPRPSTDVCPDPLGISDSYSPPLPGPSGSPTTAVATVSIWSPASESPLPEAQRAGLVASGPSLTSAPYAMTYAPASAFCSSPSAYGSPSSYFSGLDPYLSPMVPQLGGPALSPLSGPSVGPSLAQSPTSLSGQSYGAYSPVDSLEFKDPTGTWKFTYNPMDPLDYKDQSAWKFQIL
Sequence of ETV5 (P41161 whole entry): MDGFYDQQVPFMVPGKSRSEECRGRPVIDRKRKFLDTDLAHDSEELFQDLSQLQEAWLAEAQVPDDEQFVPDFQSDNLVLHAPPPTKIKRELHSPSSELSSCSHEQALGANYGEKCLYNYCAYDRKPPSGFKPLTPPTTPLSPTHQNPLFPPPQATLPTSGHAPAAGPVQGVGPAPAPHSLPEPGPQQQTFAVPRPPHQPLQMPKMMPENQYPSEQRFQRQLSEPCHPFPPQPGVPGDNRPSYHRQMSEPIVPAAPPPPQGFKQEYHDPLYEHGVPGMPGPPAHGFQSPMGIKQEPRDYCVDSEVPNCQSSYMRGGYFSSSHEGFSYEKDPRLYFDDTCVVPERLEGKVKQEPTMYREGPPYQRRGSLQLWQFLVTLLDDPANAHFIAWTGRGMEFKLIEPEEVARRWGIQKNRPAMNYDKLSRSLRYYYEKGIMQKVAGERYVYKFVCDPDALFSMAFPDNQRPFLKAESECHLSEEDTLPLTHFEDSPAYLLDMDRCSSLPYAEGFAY
Sequence of ETV1 (P50549 whole entry): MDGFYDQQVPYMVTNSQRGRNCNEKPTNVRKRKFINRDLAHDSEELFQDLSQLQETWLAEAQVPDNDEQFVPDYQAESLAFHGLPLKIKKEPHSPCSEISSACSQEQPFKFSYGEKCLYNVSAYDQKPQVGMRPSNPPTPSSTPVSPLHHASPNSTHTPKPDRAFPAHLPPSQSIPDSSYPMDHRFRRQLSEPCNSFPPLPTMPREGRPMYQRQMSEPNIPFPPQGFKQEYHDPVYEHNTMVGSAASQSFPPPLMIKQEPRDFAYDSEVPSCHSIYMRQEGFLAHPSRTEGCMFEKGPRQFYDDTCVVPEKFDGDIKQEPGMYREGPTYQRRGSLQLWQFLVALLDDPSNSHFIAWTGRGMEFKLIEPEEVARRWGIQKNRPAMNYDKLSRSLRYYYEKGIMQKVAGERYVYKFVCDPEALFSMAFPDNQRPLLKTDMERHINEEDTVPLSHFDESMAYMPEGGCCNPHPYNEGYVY
Sequence of ETV6 (P41212 whole entry): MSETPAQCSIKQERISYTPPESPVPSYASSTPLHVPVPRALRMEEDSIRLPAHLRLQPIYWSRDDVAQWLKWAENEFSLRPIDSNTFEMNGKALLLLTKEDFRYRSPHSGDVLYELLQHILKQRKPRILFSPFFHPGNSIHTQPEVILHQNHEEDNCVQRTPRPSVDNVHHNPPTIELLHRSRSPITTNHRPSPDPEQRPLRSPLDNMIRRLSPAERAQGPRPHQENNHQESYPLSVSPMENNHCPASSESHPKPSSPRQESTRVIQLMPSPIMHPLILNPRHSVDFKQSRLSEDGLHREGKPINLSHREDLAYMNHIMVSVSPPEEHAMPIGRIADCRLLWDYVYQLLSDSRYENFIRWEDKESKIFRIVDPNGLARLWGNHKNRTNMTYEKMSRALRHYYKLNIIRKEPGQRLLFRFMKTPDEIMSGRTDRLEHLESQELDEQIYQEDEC
Sequence of HSF1 (Q00613 whole entry): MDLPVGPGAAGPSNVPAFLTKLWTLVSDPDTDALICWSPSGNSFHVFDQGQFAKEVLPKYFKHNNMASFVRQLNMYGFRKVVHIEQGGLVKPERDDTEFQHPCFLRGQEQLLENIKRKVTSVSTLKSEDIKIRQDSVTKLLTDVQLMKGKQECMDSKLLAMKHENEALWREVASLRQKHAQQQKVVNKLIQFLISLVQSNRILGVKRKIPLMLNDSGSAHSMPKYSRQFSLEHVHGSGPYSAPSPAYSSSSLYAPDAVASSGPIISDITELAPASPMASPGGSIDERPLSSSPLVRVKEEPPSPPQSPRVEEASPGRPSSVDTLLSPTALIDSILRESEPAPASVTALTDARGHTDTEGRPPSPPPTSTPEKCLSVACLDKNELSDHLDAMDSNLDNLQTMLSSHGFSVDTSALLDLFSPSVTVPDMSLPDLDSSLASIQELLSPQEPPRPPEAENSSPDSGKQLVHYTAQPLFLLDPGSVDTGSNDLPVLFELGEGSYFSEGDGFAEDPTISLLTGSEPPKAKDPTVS

CATCTG
binding signal (FEV): 1.33 fold enrichment (6-mer frequency, TF over GST control)
binding signal (ETV5): 1.2 fold enrichment (6-mer frequency, TF over GST control)
binding signal (HSF1): 1.25 fold enrichment (6-mer frequency, TF over GST control)
binding signal (SPIC): 1.28 fold enrichment (6-mer frequency, TF over GST control)
binding signal (ELF4): 1.25 fold enrichment (6-mer frequency, TF over GST control)
binding signal (ELK4): 1.39 fold enrichment (6-mer frequency, TF over GST control)
binding signal (ETV2): 1.16 fold enrichment (6-mer frequency, TF over GST control)
binding signal (ELF3): 1.37 fold enrichment (6-mer frequency, TF over GST control)
binding signal (CRX): 1.15 fold enrichment (6-mer frequency, TF over GST control)
binding signal (ETV1): 1.31 fold enrichment (6-mer frequency, TF over GST control)
binding signal (ERF): 1.35 fold enrichment (6-mer frequency, TF over GST control)
binding signal (ETV3L): 1.23 fold enrichment (6-mer frequency, TF over GST control)
binding signal (ETS2): 1.24 fold enrichment (6-mer frequency, TF over GST control)
binding signal (SPDEF): 1.23 fold enrichment (6-mer frequency, TF over GST control)
binding signal (ETV7): 1.33 fold enrichment (6-mer frequency, TF over GST control)
binding signal (ELF5): 1.23 fold enrichment (6-mer frequency, TF over GST control)
binding signal (ETV3): 1.17 fold enrichment (6-mer frequency, TF over GST control)
binding signal (ETV6): 1.11 fold enrichment (6-mer frequency, TF over GST control)
